Screening results (PubChem)
IL-1B inflam inh – qHTS for Inhibitors of Inflammasome Signaling: IL-1-beta AlphaLISA Primary Screen | THP-1 LPS/ATP IL-1B secretion, AlphaLISA, 16 h; active compounds read low | activity change, % at 57.5 µM | 360,000 tested, 4.7% active | AID 743279, 2014; in the data active = activity change below about -50%; inconclusive = mostly about -30% to -49%
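THP-1 cells pretreated 1 hr with compounds (up to 57.5 uM final), then stimulated with LPS (250 ng/mL final) plus ATP (1.25 mM final); secreted IL-1B measured by AlphaLISA after 16 hr, decreased signal indicating inhibition.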
TDP1 cell noCPT – qHTS for Inhibitors of human tyrosyl-DNA phosphodiesterase 1 (TDP1): qHTS in cells in absence of CPT | DT40 Tdp1-/- hTDP1 cells, no CPT, ATP luminescence, 48 h | AID 686978, 2013 | Potency, µM (top dose mostly 46.2 µM), for the others: top-dose activity change, negative = growth inhibition, hits mostly inhibitors | 420,000 tested, 15% active; also: potency is read from the fitted curve at half-maximal effect; nearly all actives have a fitted effect of over 55% in size
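No-CPT arm: Tdp1-/-;hTDP1 DT40 cells (400/well) plus compounds, incubated ≥48 hr at 37 °C. Readout CellTiter-Glo luminescence.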
HT1080 IDH1KD tx – qHTS for induction of synthetic lethality in tumor cells producing 2HG: qHTS for the HT-1080-IDH1KD cell line. HT-1080 IDH1 knockdown viability, ATP luminescence, 48 h. Potency, µM (series often up to 46.1 µM), for inactives: at the top dose activity, negative = toxicity, hits mostly cytotoxic. 360,000 tested, 2% active. AID 686971, 2013;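 also: potency is read from the fitted curve at half-maximal effect; 0% = DMSO wells and -100% = cell-free medium wells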
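In this qHTS, HT-1080 cells depleted of IDH1 are exposed for 48 h at 37 °C to compound titrations. Toxicity is scored from CellTiter-Glo luminescence, with DMSO as full viability and medium alone as none.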
HT1080-NT tox – qHTS for induction of synthetic lethality in tumor cells producing 2HG: qHTS for the HT-1080-NT fibrosarcoma cell line. HT-1080-NT fibrosarcoma viability, CellTiter-Glo ATP luminescence, 48 h. Potency, µM (series often up to 46.1 µM), without a hit: at the top dose activity, negative = less viability, most hits filed as cytotoxic. 360,000 tested, 1.6% active;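 also: NT is the 2HG producing partner of a matched IDH1 knockdown line; potency is read from the fitted curve at half-maximal effect; 0% = DMSO-treated cells and -100% = media-only wells without cells; nearly all actives have a fitted effect of over 55% in size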
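HT-1080-NT fibrosarcoma cells (2HG-overproducing), 750 cells/well in RPMI with 5% FBS, dosed after 2 h and incubated 48 h at 37C. CellTiter-Glo luminescence normalized to DMSO and no-cell wells; concentration-response curves fitted and classed.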
uPA surface inh – qHTS for Inhibitors of Cell Surface uPA Generation. cell surface uPA generation assay, qHTS. Potency, µM (highest dose often 38.3 µM), without a hit: top-dose activity change, negative = inhibition, most hits filed as inhibitors. 330,000 tested, 0.31% active; active = well fitted inhibition curve with a large enough effect; inconclusive = small, poorly fitted or top-dose-only effect; inactive = no such curve, though single readings can be large or run the other way; tested in mouse RAW 264.7 cells; also: potency is read from the fitted curve at half-maximal effect; nearly all actives have a fitted effect of over 55% in size
TDP1 cell CPT – qHTS for Inhibitors of human tyrosyl-DNA phosphodiesterase 1 (TDP1): qHTS in cells in presence of CPT | chicken DT40 Tdp1-/-;hTDP1 cells + 20 nM CPT, ATP luminescence, 48 h | Potency, µM (highest dose often 46.2 µM), for the others: at the highest dose activity change, negative = growth inhibition, most hits filed as inhibitors | 420,000 tested, 12% active | AID 686979, 2013; also: potency is read from the fitted curve at half-maximal effect; nearly all actives have a fitted effect of over 55% in size
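Chicken DT40 Tdp1-/- cells stably complemented with human TDP1 were seeded at 400 cells/well in medium containing 20 nM camptothecin, exposed to pin-transferred compounds, and grown at 37 °C for at least 48 hr. Viability was read as ATP luminescence.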
Numbers without * were called inactive; i = inactive; ? = inconclusive; / = not tested or not shown; [ ] = another dose, or the depositor's remark. Most compounds without a hit are left out; they make up all but 19% or so of the library. Unless noted, calls follow the shape of the dose curve; as a rule, active = well fitted curve in the direction sought with a large enough effect; inconclusive = small, poorly fitted or top-dose-only effect, or another doubt; inactive = no such curve, though single readings can be large; an effect the other way counts as inactive or inconclusive. Unless noted, % is scaled to controls: 0 for no effect and ±100 for the full control effect.

SMILES	IL-1B inflam inh	TDP1 cell noCPT	HT1080 IDH1KD tx	HT1080-NT tox	uPA surface inh	TDP1 cell CPT
CC1(C)CCC(=O)N2CC[C@H]3C[C@H](OC(=O)Nc4ccc(Br)cc4)C[C@@H]1[C@H]32	-8	?	15%	0%	1%	35µM*
CC[C@@]1(c2ccccc2)C(=O)N(C(=O)OC)N1C(=O)OC	?	?	6%	16%	-6%	8.2µM*
Cc1ccc2oc3c(c(=O)c2c1)C(c1ccc(F)cc1)N(Cc1ccc2c(c1)OCO2)C3=O (stereo not drawn)	/	-2%	/	/	/	4%
O=C1c2ccccc2C(=O)c2c(/C=C/N3CCCCC3)ccnc21	-107*	10µM*	23µM*	-20%	-2%	6.5µM*
Cn1c(C(=O)N2CCCC(C(=O)N3CCN(C(=O)c4ccco4)CC3)C2)cc2sccc21 (stereo not drawn)	-2	?	-10%	-3%	10%	15µM*
O=C(CNC(=O)c1cccc(F)c1)N/N=C/c1cc(Br)ccc1OCc1ccccc1	-17	?	-16%	-26%	2%	?
COc1ccccc1S(=O)(=O)NCc1ccc(C(=O)NC2CCC(O)CC2)cc1 (stereo not drawn)	0	-29%	3%	-3%	4%	?
CCC(=O)N1CCc2cc(S(=O)(=O)CCC(=O)N3CCN(c4cccc(Cl)c4)CC3)ccc21	/	9.2µM*	/	/	/	21µM*
CC1CCN(C(=O)CSc2nnc(CNC(=O)c3ccc(S(=O)(=O)N(C)C)cc3)o2)CC1	6	-19%	0%	1%	11%	?
CC(=O)OC(/C(O)=C(\C#N)c1nc2ccccc2[nH]1)c1ccccc1 (stereo not drawn)	7	18µM*	?	8.9µM*	-1%	?
CC(=O)NC(c1ccc2ccccc2c1)c1ccc2cccnc2c1O (stereo not drawn)	139	4.6µM*	?	?	-9%	3.3µM*
COCCCn1c(O)c(/C=C2\N=C(C#N)C(=Nc3ccc(C)cc3)O2)sc1=S	-82*	3.3µM*	?	?	-8%	?
CCCCN(Cc1ccco1)C(=O)c1cc2c(s1)-c1c(C)cccc1OC2	/	23µM*	/	/	/	?
Cc1ccc(S(=O)(=O)CCc2nnc(NC(=O)CCl)s2)cc1C	-100*	13µM*	15µM*	?	-7%	15µM*
COC(=O)c1cc2occc2n1CC(=O)Nc1ccc(N(C)C)cc1	/	-29%	/	/	/	-23%
CCc1ccccc1NC(=O)C1=CN2CCS(=O)(=O)N=C2C=C1	9	-18%	8%	7%	5%	3%
Cc1ccc(CNC(=O)CC2(CC3=NS(=O)(=O)c4ccccc4N3)CCCC2)cc1	-4	?	-12%	-16%	29%	?
O=C(NC1CCC1)C1CCC(=O)N(Cc2ccc(Cl)cc2)C1 (stereo not drawn)	11	-10%	3%	2%	/	3%
N#CCC(=O)Nc1ccc(C(=O)OCC(=O)c2ccc3c(c2)NC(=O)CO3)cc1	6	1%	-2%	-4%	2%	-1%
Cc1cc(C)cc(N(CCC(=O)Nc2nnc(C)s2)S(=O)(=O)c2ccc(Cl)cc2)c1	30	23µM*	-22%	-18%	-2%	?
CC1(C)CC(=O)C2=C(C1)NC(Nc1nc3ccccc3o1)=NC2c1ccccc1 (stereo not drawn)	/	2.8µM*	/	/	/	2.8µM*
CC[C@]12c3[nH]c4ccccc4c3CCN1C(=O)C(CC(=O)NCc1cccc(C(F)(F)F)c1)C[C@@H]2C(=O)N1CCN(C(=O)C2CC2)CC1 (stereo partly drawn)	-22	23µM*	-3%	-3%	-2%	?
COc1ccccc1OC(=O)CCN1c2ccccc2Sc2ccccc21	3	-18%	6%	2%	1%	0%
CCOc1ccc(S(=O)(=O)N2CCN(C(=O)c3sccc3C)CC2)cc1	-15	?	-2%	1%	-3%	?
CCN(C#N)c1nc(NC(C)C)nc(NC(C)C)n1	-2	-18%	4%	8%[9.24 µM]	/	-22%
SMILES	IL-1B inflam inh	TDP1 cell noCPT	HT1080 IDH1KD tx	HT1080-NT tox	uPA surface inh	TDP1 cell CPT
COC(=O)C1=CN(CCOC23CC4CC(CC(C4)C2)C3)C=C(C(=O)OC)C1c1ccsc1	-27	12µM*	?	?	-6%	?
CN(c1ccccc1C(=O)Nc1ccccc1C(=O)NCc1ccco1)S(C)(=O)=O	-9	3%	26%	2%	/	1%
Nc1nc(N2CCOCC2)cc(=O)[nH]1	-4	-5%	7%	10%	8%	2%
CCCCN(CC)C(=O)CSc1nc2c(sc3ccccc32)c(=O)n1CCc1ccccc1	/	5.2µM*	/	/	/	?
CCCOc1ccc(CSc2nnc(CCC)n2N)cc1	-14	-23%	0%	-1%	7%	-19%
COc1cc(C2NC(=O)NC(C)=C2C(=O)OC(C)(C)C)ccc1OCC(N)=O (stereo not drawn)	5	11%	1%	-1%	-1%	3%
O=C(Nc1nnc(C2=COCCO2)o1)c1ccc(F)cc1	-1	?	-20%	0%	2%	?
O=C(CN1C(=O)C2(SCC(=O)N2c2ccc(F)cc2)c2ccccc21)NC1CCCCC1 (stereo not drawn)	/	-21%	/	/	/	-23%
CCN1C(=O)[C@@H]2[C@H](C1=O)[C@@H]1C(=O)Nc3ccccc3C(=O)N1[C@@H]2c1cccc(Cl)c1	10	-12%	15%	9%	5%	1%
CCOC(=O)c1c(C)[nH]c(CCC(=O)Nc2cc(C)ccc2OC)c1C	/	16µM*	/	/	/	?
N/C(=N\OC(=O)c1ccccc1)c1ccccn1	4	-20%	?	?	-11%	-7%
